From PubChem BioAssay (NCATS)
Records with an inconclusive call do not appear. Activity calls are given as the source filed them. Unless noted, calls follow the shape of the dose curve; as a rule, active = well fitted curve in the direction sought with a large enough effect; inconclusive = small, poorly fitted or top-dose-only effect, or another doubt; inactive = no such curve, though single readings can be large; an effect the other way counts as inactive or inconclusive.

How the values were obtained:
[1] = Counterscreen for APE1 Inhibitors: Fluorescent Dye Displacement Validation Assay (AID 1707)
Procedure, shortened: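 Signal: ThO fluorescence (ex 480 nm/em 540 nm) on binding 50 nM dsDNA; displacement by test compound reduces it. Conditions: 250 nM dye, 50 mM Tris-HCl pH7.5, 2 mM MgCl2, 50mM NaCl, 0.01% Tween-20.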

[2] = target: Endonuclease 4 (Escherichia coli (strain K12)) (UniProt P0A6C1); assay: Counterscreen for APE1 Inhibitors: qHTS Validation Assay for Inhibitors of Endonuclease IV (AID 1708)
Procedure, shortened: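 Measured as reaction progress, the fluorescence gain between first and third kinetic reads after adding 50 nM TAMRA/BHQ-2 THF duplex to 2 nM enzyme preincubated 15 min with compound; 2 mM MgCl2, pH 7.5.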

[3] = qHTS for differential inhibitors of proliferation of Plasmodium falciparum line 7G8 (AID 1815);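 also: potency is read from the fitted curve at half-maximal effect; parasite growth measured after three days of incubation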
[4] = qHTS for differential inhibitors of proliferation of Plasmodium falciparum line 3D7 (AID 1876); also: potency is read from the fitted curve at half-maximal effect
[5] = qHTS for differential inhibitors of proliferation of Plasmodium falciparum line D10 (AID 1877);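 also: potency is read from the fitted curve at half-maximal effect; parasites grown with compound for 72 h before DNA staining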
[6] = qHTS for differential inhibitors of proliferation of Plasmodium falciparum line Dd2 (AID 1882); conditions: Potency: Plasmodium falciparum Dd2 proliferation inhibition; also: potency is read from the fitted curve at half-maximal effect; nearly all actives have a fitted effect of over 65% in size
Procedure, shortened: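 RBC culture, 0.3% parasitemia / 2.5% Hct final; cpd added by pin tool in DMSO; 72 h, 37 C, 5% CO2; lysis buffer + SYBR Green I, o/n RT dark; FI 485/535; norm. to artemisinin 0.29 uM and DMSO.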

[7] = qHTS for differential inhibitors of proliferation of Plasmodium falciparum line HB3 (AID 1886); conditions: Potency: Plasmodium falciparum HB3 proliferation inhibition;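 also: potency is read from the fitted curve at half-maximal effect; parasites grown with compound for 72 h before SYBR Green readout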
[8] = target: Ferritin light chain (Equus caballus) (UniProt P02791); assay: qHTS Validation Assay for Identification of Novel General Anesthetics (AID 2323); also: series mostly up to about 77 µM
Procedure, shortened: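 Apoferritin from horse spleen (10 uM) was mixed with 1-aminoanthracene at 50% saturation in PBS, then compounds were added. After 10 min at room temperature, fluorescence was read (ex 380 nm, em 535 nm) and normalized to free-probe and complex controls.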

[9] = target: ATP-dependent DNA helicase Q1 (Homo sapiens) (UniProt P46063); assay: qHTS Validation Assay for Inhibitors of RecQ-Like Dna Helicase 1 (RECQ1) (AID 2353)
Procedure, shortened: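 RECQ1T1 50 nM; forked duplex (20 bp + 30-nt ss tails) 200 nM, ATP 2 mM final; pH 8.0, 2 mM MgCl2, 2.5 ug/ml poly(dI-dC); 15 min compound preincubation; discontinuous kinetic read over 2 h at RT.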

[10] = High Content Imaging Cell-Based qHTS for Inhibitors of the mTORC1 Signaling Pathway in MEF Cells (AID 2667);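 also: Tsc2-/- p53-/- MEFs stably re-expressing wild-type Tsc2 exposed 24 h; series mostly up to about 38 µM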
Procedure, shortened: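 Fixed-cell imaging of phospho-S6 (Ser235/236, Alexa-488) after 24 hrs of compound treatment at 37 degree Celsius. Signal was normalized to Hoechst, and thresholds from the highest and lowest wells split cells into % active versus % non-active.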

[11] = Validation screen for small molecules that induce DNA re-replication in MCF 10A normal breast cells (AID 463097); also: nearly all actives have a fitted effect of over 60% in size
Procedure, shortened: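 DNA re-replication was detected as a rise in nuclei with elevated Hoechst fluorescence after a 48 hr compound exposure of MCF 10A cells at 37 C.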

[12] = target: Ubiquitin carboxyl-terminal hydrolase 2 (Homo sapiens) (UniProt O75604); assay: qHTS Validation Assay for Inhibitors of Ubiquitin-specific Protease USP2a Using CHOP2 as the Reporter (AID 463106)
Procedure, shortened: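 Inhibition is expressed relative to NEM as the full-inhibition control, with concentration-response curves classed by fit quality, magnitude and activity. Enzyme (USP2 core, 10nM) meets 25nM Ub-CHOP2 after compound preincubation; readings are taken at 60min.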

[13] = target: DNA polymerase III PolC-type (Bacillus subtilis (strain 168)) (UniProt P13267); assay: qHTS Validation Assay for the Inhibitors of DNA Replication in Gram-Positive Bacteria (AID 485295);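 also: reconstituted holoenzyme with PolC plus beta clamp SSB and primase; PicoGreen fluorescence of double-stranded DNA made on primed circular M13 template; series mostly up to about 57 µM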
Procedure, shortened: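 Primed replication of single-stranded M13Gori by a four-protein B. subtilis holoenzyme is measured at room temperature. Double-stranded product is quantified by PicoGreen fluorescence after an EDTA stop; inhibition is scaled between DMSO and EDTA controls.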

[14] = target: Tumor susceptibility gene 101 protein (Homo sapiens) (UniProt Q99816); assay: qHTS Validation Assay for Iinhibitors of HIV-1 Budding by Blocking the Interaction of PTAP/TSG101 (AID 485342; calls by dose curve)
Procedure, shortened: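 Fluorescence anisotropy measured PTAP-Tsg101 interaction. Final concentrations were 10 uM protein domain and 50 nM labeled peptide, equilibrated 20 min at room temperature.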

[15] = target: Beta-2 adrenergic receptor (Homo sapiens) (UniProt P07550); assay: qHTS validation assay of beta-arrestin-biased ligands of beta2-adrenergic receptor (AID 485366)
Procedure, shortened: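 Agonist activity is measured as luciferase luminescence downstream of beta-arrestin recruitment to recombinant beta2-AR in Tango cells. Exposure lasts 18 hr at 37 degrees C, and curves are categorized by r2, response size and activity.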

[16] = Quantitative high throughput screen for delayed death inhibitors of the malarial parasite plastid, 96 hour incubation (AID 488745); also: potency is read from the fitted curve at half-maximal effect; nearly all actives have a fitted effect of over 70% in size
Procedure, shortened: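 Two-generation (96 h) exposure of luciferase-reporter P. falciparum in erythrocytes, 2% hematocrit, 0.1% parasitemia final, 37 C, 5% CO2, RPMI 1640 with 0.5% Albumax. Growth inhibition scored by reduced luminescence.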

[17] = target: Thioredoxin reductase 1, cytoplasmic (Rattus norvegicus) (UniProt O89049); assay: qHTS Assay for Substrates of Mammalian Selenoprotein Thioredoxin Reductase 1 (TrxR1) (AID 488772);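 also: series mostly up to about 57 µM; a drop in NADPH fluorescence below the no-compound background marks a TrxR1 substrate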
Procedure, shortened: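 In this dual-purpose format, potential substrates are identified from the first fluorescence read after selenite addition, not from the 8-minute delta. Rat enzyme is preincubated with NADPH and then with compound at ~22 deg C.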

[18] = target: Thioredoxin reductase 1, cytoplasmic (Rattus norvegicus) (UniProt O89049); assay: qHTS Assay for Inhibitors of Mammalian Selenoprotein Thioredoxin Reductase 1 (TrxR1) (AID 488773); conditions: Potency: inhibition; also: potency is read from the fitted curve at half-maximal effect; nearly all actives have a fitted effect of over 40% in size
Procedure, shortened: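 Inhibition is scored from the loss of NADPH fluorescence between first and last reads of an 8-min kinetic run. Selenite (400 uM) was the substrate, added after 15 min compound preincubation at room temperature.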

[19] = target: M-phase phosphoprotein 8 (Homo sapiens) (UniProt Q99549); assay: qHTS Validation Assay for Inhibitors for MPP8 Chromodomain Interactions with Methylated Histone Tails (AID 488949);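 also: AlphaScreen signal from MPP8 chromodomain bound to biotinylated H3K9me3 peptide; top concentration of the series differs between compounds; nearly all actives have a fitted effect of over 55% in size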
Procedure, shortened: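 Disruption of the preformed MPP8–trimethyl-H3K9 peptide complex (both 50 nM, 30 min, RT) is measured after 30 min compound exposure, using AlphaScreen proximity beads; aurintricarboxylic acid titration serves as plate control.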

[20] = target: Transient receptor potential cation channel subfamily V member 1 (Homo sapiens) (UniProt Q8NER1); assay: HTS Assay for Compounds that Act as Enhancers of the Vanilloid Receptor 1 (AID 488979)
Procedure, shortened: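 TRPV1-expressing cells loaded with Fluo-8 calcium dye; compounds added and calcium influx read kinetically for 3 min (agonist phase), then capsaicin at EC20 added and read 2 min more for enhancement. Fluorescence ex 480/em 520 nm.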

Measured: Potency

Thioredoxin reductase 1, cytoplasmic (Rattus norvegicus), sequence (O89049 whole entry, looked up): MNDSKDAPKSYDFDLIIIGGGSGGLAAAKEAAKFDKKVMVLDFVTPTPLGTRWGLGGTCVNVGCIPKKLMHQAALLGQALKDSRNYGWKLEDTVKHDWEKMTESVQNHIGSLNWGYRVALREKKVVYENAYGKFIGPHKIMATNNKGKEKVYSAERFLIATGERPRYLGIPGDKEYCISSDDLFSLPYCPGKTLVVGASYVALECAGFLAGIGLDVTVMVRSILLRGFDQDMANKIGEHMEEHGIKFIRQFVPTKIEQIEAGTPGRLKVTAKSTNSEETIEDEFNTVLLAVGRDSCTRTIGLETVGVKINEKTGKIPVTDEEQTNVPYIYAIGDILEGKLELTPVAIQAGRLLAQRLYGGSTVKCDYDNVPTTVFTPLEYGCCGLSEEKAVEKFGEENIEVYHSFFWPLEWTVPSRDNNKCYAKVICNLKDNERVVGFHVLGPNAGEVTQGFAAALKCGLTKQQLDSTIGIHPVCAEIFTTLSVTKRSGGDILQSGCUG
ATP-dependent DNA helicase Q1 (Homo sapiens), sequence (P46063 whole entry, looked up): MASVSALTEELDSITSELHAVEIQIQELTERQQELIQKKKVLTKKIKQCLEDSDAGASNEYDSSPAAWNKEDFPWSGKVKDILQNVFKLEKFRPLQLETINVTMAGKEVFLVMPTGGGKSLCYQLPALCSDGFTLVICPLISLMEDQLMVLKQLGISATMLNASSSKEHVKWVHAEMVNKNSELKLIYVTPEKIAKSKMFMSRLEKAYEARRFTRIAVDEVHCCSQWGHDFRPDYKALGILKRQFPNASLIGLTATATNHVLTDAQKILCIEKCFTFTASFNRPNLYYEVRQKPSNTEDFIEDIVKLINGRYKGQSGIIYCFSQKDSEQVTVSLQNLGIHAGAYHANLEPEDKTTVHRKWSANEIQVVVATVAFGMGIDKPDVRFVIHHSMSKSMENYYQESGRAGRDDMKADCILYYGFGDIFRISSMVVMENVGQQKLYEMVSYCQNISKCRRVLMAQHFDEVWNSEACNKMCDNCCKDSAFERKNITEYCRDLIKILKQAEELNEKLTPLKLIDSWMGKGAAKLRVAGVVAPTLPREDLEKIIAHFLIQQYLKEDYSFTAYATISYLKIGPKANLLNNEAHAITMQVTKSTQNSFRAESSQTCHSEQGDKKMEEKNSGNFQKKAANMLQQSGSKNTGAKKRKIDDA
M-phase phosphoprotein 8 (Homo sapiens), sequence (Q99549 whole entry, looked up): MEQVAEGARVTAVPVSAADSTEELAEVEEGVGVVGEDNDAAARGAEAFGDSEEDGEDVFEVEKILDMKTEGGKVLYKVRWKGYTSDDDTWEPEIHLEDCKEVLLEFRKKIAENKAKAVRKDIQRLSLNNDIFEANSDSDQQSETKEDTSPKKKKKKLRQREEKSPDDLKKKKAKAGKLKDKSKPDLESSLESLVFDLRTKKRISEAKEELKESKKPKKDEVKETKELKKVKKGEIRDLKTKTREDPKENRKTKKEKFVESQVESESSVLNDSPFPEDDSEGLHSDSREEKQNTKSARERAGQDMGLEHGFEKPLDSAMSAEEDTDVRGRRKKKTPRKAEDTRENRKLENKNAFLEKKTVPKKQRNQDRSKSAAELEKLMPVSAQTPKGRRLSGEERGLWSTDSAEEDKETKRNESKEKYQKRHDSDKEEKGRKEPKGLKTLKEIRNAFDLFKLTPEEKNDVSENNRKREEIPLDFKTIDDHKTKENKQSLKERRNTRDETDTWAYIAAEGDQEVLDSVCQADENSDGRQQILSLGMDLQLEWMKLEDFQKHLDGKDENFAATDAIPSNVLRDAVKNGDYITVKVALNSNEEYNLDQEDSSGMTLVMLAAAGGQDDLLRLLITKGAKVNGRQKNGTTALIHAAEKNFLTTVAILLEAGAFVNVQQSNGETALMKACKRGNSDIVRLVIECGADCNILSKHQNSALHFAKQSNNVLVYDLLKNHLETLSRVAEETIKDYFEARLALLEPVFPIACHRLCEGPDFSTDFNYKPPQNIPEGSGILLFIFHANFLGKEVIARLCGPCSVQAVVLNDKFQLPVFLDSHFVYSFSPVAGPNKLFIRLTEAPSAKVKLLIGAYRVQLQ
DNA polymerase III PolC-type (Bacillus subtilis (strain 168)), sequence (P13267 whole entry, looked up): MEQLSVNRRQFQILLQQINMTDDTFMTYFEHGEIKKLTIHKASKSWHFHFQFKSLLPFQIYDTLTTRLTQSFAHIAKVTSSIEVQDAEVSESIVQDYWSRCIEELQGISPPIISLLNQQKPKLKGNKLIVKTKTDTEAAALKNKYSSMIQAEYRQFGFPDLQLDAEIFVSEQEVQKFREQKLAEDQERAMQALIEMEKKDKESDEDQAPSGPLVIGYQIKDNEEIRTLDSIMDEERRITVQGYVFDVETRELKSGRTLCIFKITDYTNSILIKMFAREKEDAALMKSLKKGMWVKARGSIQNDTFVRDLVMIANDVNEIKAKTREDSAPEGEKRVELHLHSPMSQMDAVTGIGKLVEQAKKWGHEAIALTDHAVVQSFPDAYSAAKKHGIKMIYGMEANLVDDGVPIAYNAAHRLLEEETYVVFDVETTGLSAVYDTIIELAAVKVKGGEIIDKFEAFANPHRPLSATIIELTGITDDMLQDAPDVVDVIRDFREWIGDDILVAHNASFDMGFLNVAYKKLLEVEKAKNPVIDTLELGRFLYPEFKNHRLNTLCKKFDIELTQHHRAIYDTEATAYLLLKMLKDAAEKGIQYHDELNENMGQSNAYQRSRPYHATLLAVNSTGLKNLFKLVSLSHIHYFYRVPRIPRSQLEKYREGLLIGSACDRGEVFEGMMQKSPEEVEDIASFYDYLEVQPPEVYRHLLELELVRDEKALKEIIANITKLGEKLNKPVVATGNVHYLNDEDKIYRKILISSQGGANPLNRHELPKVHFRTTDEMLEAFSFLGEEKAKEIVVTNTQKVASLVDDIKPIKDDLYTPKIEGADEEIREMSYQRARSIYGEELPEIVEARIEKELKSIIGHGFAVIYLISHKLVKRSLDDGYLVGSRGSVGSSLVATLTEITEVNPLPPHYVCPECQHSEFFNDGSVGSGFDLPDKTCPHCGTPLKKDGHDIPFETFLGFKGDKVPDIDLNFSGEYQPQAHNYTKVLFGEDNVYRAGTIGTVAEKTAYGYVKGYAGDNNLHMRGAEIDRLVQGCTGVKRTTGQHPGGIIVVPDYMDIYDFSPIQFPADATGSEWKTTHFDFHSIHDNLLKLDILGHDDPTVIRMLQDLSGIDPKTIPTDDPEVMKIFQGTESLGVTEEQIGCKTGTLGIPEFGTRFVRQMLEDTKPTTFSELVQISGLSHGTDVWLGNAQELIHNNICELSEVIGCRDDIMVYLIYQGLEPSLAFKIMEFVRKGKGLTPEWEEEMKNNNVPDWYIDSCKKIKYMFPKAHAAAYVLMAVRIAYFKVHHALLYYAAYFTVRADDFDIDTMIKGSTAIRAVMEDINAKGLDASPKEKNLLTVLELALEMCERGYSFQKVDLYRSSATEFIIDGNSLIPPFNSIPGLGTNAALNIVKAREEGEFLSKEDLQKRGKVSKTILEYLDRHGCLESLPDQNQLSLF
Ferritin light chain (Equus caballus), sequence (P02791 2-175 limits assumed): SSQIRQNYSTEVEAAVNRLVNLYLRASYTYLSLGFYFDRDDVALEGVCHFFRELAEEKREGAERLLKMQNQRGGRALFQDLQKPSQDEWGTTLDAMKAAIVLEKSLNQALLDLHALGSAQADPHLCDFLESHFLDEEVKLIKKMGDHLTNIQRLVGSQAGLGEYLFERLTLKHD
Beta-2 adrenergic receptor (Homo sapiens), sequence (P07550 whole entry, looked up): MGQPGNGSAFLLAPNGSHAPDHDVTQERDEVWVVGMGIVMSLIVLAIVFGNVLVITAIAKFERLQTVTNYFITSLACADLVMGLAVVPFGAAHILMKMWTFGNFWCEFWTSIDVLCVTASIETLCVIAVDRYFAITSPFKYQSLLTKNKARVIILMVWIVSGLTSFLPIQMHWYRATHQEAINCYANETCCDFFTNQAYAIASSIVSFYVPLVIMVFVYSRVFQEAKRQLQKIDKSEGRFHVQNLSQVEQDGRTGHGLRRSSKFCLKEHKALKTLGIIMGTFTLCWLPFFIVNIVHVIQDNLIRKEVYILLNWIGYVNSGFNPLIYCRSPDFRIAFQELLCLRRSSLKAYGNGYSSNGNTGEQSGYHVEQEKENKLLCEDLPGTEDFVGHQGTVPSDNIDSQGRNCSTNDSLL
Transient receptor potential cation channel subfamily V member 1 (Homo sapiens), sequence (Q8NER1 whole entry, looked up): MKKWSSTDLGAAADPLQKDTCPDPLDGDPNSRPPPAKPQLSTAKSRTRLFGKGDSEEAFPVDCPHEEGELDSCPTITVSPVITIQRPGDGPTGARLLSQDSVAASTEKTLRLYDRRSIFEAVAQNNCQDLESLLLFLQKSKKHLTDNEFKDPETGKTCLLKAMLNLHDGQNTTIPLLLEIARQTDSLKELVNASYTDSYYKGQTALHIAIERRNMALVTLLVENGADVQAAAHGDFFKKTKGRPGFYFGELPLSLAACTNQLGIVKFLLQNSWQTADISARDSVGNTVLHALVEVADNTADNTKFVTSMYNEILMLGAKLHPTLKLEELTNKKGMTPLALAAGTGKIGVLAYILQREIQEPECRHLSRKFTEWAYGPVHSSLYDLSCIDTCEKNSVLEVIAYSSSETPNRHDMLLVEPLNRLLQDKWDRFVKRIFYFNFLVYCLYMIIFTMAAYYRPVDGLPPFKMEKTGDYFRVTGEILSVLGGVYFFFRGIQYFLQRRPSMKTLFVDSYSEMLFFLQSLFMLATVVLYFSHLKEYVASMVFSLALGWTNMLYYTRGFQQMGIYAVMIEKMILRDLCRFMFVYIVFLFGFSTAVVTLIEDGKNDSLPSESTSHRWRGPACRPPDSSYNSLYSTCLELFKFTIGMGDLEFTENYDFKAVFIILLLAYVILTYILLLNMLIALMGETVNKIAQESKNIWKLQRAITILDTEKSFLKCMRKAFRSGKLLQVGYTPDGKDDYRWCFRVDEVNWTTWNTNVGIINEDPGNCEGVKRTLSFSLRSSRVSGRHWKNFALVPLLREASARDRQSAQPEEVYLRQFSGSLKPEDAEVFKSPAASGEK

S=C(Nc1ccccc1)Nc1nccs1
active: [3] 3.55 µM | [4] 7.94 µM | [5] 12.6 µM | [6] 11.2 µM | [7] 8.91 µM | [16] 9.28 µM | [18] 5.97 µM
inactive: [1] | [2] | [8] | [9] | [10] | [11] | [12] | [13] | [14] | [15] | [17] | [19] | [20]
